Data taken from PubChem BioAssay AID1159580 (chemical genetic matrix, 2015).
Where “and” joins values, the source holds several entries; their conditions need not be identical. Equal entries are not always repeated. Screen size: about 5,500 compounds; about 2,000 (36%) were called active. Inconclusive results (about 18%) are left out. No stated cut-off is given here; in the data, active means normalized growth mostly below about 0.91 (no sharp cut-off); inconclusive means no clear call, values can overlap the other calls; inactive means mostly above about 0.92. This is one part of the list.

Experiment: chemical genetic growth profiling, strain panel (AID 1159580);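 further: tested at 20 µM; growth read once vehicle control cultures reached saturation at 30 °C; 1 = growth at the plate median or of vehicle wells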
Settings: S. cerevisiae deletion strains, growth OD

Measured: normalized growth

Nc1ncnc2c1ncn2[C@@H]1O[C@H](CO)[C@@H](O)[C@H]1O
inactive: locus YAL021C, strain ccr4, stronger effect = lower value 0.97 | locus YAL026C, strain drs2, stronger effect = lower value 0.989 | locus YAL030W, strain snc1, stronger effect = lower value 0.995 | locus YBL061C, strain skt5, stronger effect = lower value 0.98 | locus YBR009C, strain hhf1, stronger effect = lower value 0.987 | locus YBR021W, strain FUR4, stronger effect = lower value 1.13 | locus YBR023C, strain chs3, stronger effect = lower value 0.972 | locus YBR171W, strain sec66, stronger effect = lower value 0.968 | locus YBR229C, strain ROT2, stronger effect = lower value 0.951 | locus YBR231C, strain swc5, stronger effect = lower value 1 | locus YBR279W, strain paf1, stronger effect = lower value 0.991 | locus YCL011C, strain gbp2, stronger effect = lower value 0.975 | locus YCL016C, strain dcc1, stronger effect = lower value 0.953 | locus YCL029C, strain bik1, stronger effect = lower value 0.972 | locus YCL061C, strain MRC1, stronger effect = lower value 0.966 | locus YCL069W, strain vba3, stronger effect = lower value 0.985 | locus YCR088W, strain abp1, stronger effect = lower value 0.994 | locus YDL005C, strain med2, stronger effect = lower value 0.992 | locus YDL035C, strain GPR1, stronger effect = lower value 0.987 | locus YDL040C, strain nat1, stronger effect = lower value 0.99 | locus YDL074C, strain BRE1, stronger effect = lower value 1.02 | locus YDL101C, strain DUN1, stronger effect = lower value 0.97 | locus YDL134C, strain PPH21, stronger effect = lower value 0.983 | locus YDL185W, strain tfp1, stronger effect = lower value 0.955 | locus YDL192W, strain arf1, stronger effect = lower value 0.982 | locus YDR001C, strain nth1, stronger effect = lower value 0.986 | locus YDR069C, strain doa4, stronger effect = lower value 1.02 | locus YDR101C, strain arx1, stronger effect = lower value 1.03 | locus YDR137W, strain rgp1, stronger effect = lower value 0.96 | locus YDR159W, strain sac3, stronger effect = lower value 0.994 | locus YDR162C, strain NBP2, stronger effect = lower value 0.948 | locus YDR195W, strain ref2 1.01 | locus YDR297W, strain sur2, stronger effect = lower value 0.985 | locus YDR318W, strain mcm21, stronger effect = lower value 0.973 | locus YDR334W, strain swr1, stronger effect = lower value 0.986 | locus YDR335W, strain msn5, stronger effect = lower value 0.987 | locus YDR388W, stronger effect = lower value 0.948 | locus YDR392W, strain spt3, stronger effect = lower value 0.904 | locus YDR502C, strain sam2, stronger effect = lower value 0.997 | locus YEL003W, strain gim4, stronger effect = lower value 0.994 | locus YEL037C, strain rad23, stronger effect = lower value 0.99 | locus YEL061C, strain CIN8 (second series), stronger effect = lower value 0.987 | locus YEL061C, strain CIN8, stronger effect = lower value 0.986 | locus YER015W, strain faa2, stronger effect = lower value 0.986 | locus YER016W, strain bim1, stronger effect = lower value 0.997 | locus YER110C, stronger effect = lower value 0.975 | locus YER111C, strain swi4, stronger effect = lower value 0.977 | locus YER155C, strain BEM2 (second series), stronger effect = lower value 1.01 | locus YER155C, strain BEM2, stronger effect = lower value 0.974 | locus YER167W, strain BCK2, stronger effect = lower value 0.988 | locus YFR010W, strain ubp6, stronger effect = lower value 0.99 | locus YGL078C, strain dbp3, stronger effect = lower value 0.986 | locus YGL086W, strain mad1, stronger effect = lower value 1.03 | locus YGL167C, strain pmr1, stronger effect = lower value 0.981 | locus YGL173C, strain kem1, stronger effect = lower value 0.98 | locus YGL227W, strain vid30, stronger effect = lower value 0.987 | locus YGL240W, strain doc1, stronger effect = lower value 0.989 | locus YGL248W, strain PDE1, stronger effect = lower value 0.979 | locus YGL253W, strain hxk2, stronger effect = lower value 0.988 | locus YGR135W, strain pre9, stronger effect = lower value 0.975 | locus YGR229C, strain SMI1, stronger effect = lower value 1 | locus YGR252W, strain gcn5, stronger effect = lower value 0.959 | locus YHR013C, strain ard1, stronger effect = lower value 0.955 | locus YHR027C, strain rpn1, stronger effect = lower value 0.981 | locus YHR030C, strain SLT2, stronger effect = lower value 0.994 and 1.01 | locus YHR079C, strain IRE1 (second series), stronger effect = lower value 0.982 | locus YHR079C, strain IRE1, stronger effect = lower value 1.03 | locus YHR094C, strain hxt1, stronger effect = lower value 0.97 | locus YHR129C, strain ARP1, stronger effect = lower value 0.995 | locus YHR142W, strain chs7, stronger effect = lower value 0.939 | locus YHR200W, strain rpn10, stronger effect = lower value 0.986 | locus YIL066C, strain RNR3, stronger effect = lower value 0.978 | locus YIL073C, strain SPO22, stronger effect = lower value 0.947 | locus YIL125W, strain kgd1, stronger effect = lower value 0.98 | locus YIR030C, strain dcg1, stronger effect = lower value 0.976 | locus YJL092W, strain hpr5, stronger effect = lower value 0.984 | locus YJL095W, strain BCK1 (second series), stronger effect = lower value 0.987 | locus YJL095W, strain BCK1, stronger effect = lower value 0.983 and 1.02 | locus YJL115W, strain asf1, stronger effect = lower value 0.987 | locus YJL129C, strain trk1, stronger effect = lower value 0.972 | locus YJL134W, strain LCB3, stronger effect = lower value 0.985 | locus YJL154C, strain vps35, stronger effect = lower value 0.999 | locus YJL164C, strain tpk1, stronger effect = lower value 0.981 | locus YJL166W, strain qcr8, stronger effect = lower value 0.969 | locus YJL168C, strain set2, stronger effect = lower value 0.99 | locus YJL187C, strain SWE1 (second series), stronger effect = lower value 0.968 | locus YJL187C, strain SWE1, stronger effect = lower value 0.992 | locus YJR043C, strain POL32, stronger effect = lower value 0.992
